Compound activity (PubChem)
Vif-A3G inh: blocks the Vif interaction with human APOBEC3G. Q9HC16. Potency, µM (series often up to 46.1 µM), hits mostly inhibitors. actives 0.076% (n = 410,000). AID 602310. HeLa A3G-eYFP + Vif (tagged APOBEC3G with the HIV-1 protein that degrades it), YFP fluorescence, overnight; note: nearly all actives have a fitted effect of over 60% in size
Target sequence (Q9HC16 whole entry, looked up): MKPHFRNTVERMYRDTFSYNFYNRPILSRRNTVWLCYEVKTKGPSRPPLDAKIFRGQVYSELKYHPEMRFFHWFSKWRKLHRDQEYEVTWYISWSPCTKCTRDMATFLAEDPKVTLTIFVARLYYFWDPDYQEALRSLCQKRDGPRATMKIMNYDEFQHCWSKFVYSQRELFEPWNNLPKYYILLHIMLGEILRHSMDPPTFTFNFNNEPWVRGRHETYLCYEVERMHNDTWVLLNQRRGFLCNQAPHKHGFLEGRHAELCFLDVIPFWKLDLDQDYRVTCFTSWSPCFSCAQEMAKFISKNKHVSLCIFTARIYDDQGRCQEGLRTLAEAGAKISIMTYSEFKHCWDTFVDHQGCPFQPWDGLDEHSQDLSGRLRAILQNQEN
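HeLa cells stably expressing Vif and C-terminally eYFP-tagged A3G, seeded overnight at 37 deg C, then exposed to compound by pintool overnight at 37 deg C. Rise in yellow fluorescence (Ex 488/Em 500-530, Acumen) marks blocked Vif-driven A3G degradation.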
LDHA inh: LDHA (human) enzyme inhibition | purified LDHA, NADH/diaphorase-resazurin fluorescence; hits give low values | activity change, % (values are at about 110 or 230 µM) | actives 0.15% (n = 480,000) | AID 1347041; in the data active = activity change below about -30%; inconclusive = mostly about -25% to -30%
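LDH5 2 nM; NADH 0.06 mM, pyruvate 0.2 mM; 200 mM Tris pH 7.4, EDTA, Tween-20; 5 min RT. Detection: diaphorase 0.133 mg/mL + resazurin 37 µM, fluorescence ex540/em590 at 0 and 20 min; normalized to enzyme-free and DMSO wells.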
PINK1 modulator: modulators of PINK1 expression; PINK1 immunofluorescence, high-content cytometry, 24 h; Potency, µM (series often up to 76.6 µM), usual class: activators; actives 0.2% (n = 410,000); AID 624263; active = well fitted activation curve with a large enough effect; inconclusive = small, poorly fitted or top-dose-only effect; cell line not stated here; note: nearly all actives have a fitted effect of over 65% in size
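Stable cell line treated 24 h with compounds at 5 concentrations (CCCP controls), then fixed and immunostained for PINK1 plus nuclear and cell stains; PINK1 immunofluorescence quantified by laser-scanning microplate cytometry.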
pAkt inh: inhibitors of Akt phosphorylation | Neuro2A IGF-stimulated pAkt S473 HTRF, 20 min; hits give low values | actives 0.32% (n = 360,000) | activity change, % for hits at 50 µM | AID 651550; in the data active = activity change below about -80%; inconclusive = mostly about -51% to -80%
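Single-point screen (50 µM final compound) in Neuro2A cells stimulated 20 min with 6 nM IGF at 37 deg C. After lysis, Ser473-phosphorylated Akt read by HTRF (ex 330 nm, em 615/665 nm) as the 665/615 ratio.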
GRP78 ERSR act: inducers of ER stress response in human glioma cells. U87-MG GRP78 promoter luciferase reporter, 16 h. Potency, µM, hits mostly activators. actives 0.02% (n = 420,000); note: series mostly up to about 76 µM; nearly all actives have a fitted effect of over 35% in size
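Stably transfected U87-MG glioma cells carrying a GRP78-based luciferase sensor; 16 h compound incubation. Luminescence end-point read 10 min after Bright-Glo addition at room temperature.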
Vif-A3F inh: blocks the Vif interaction with APOBEC3F. AID 602313. Potency, µM (doses to about 46.1 µM). actives 0.2% (n = 390,000). HeLa A3F-eYFP + Vif (tagged APOBEC3F with the HIV-1 protein that degrades it), YFP fluorescence increase; note: nearly all actives have a fitted effect of over 65% in size
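Fluorescence increase (Ex 488/Em 500-530) after overnight compound treatment at 37 deg C flags inhibition of Vif-driven A3F-eYFP loss in stable HeLa A3F-eYFP/Vif cells seeded overnight beforehand.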
Hits are given with their value; - = inactive; ? = inconclusive; . = not tested or not shown; ! = a repeat was not active. The list is not random: actives were taken first. Their share in the collection is about 0.74%. Unless noted, calls come from the whole dose curve; as a rule, active = well fitted curve in the direction sought with a large enough effect; inconclusive = small, poorly fitted or top-dose-only effect, or another doubt; inactive = no such curve, though single readings can be large; an effect the other way counts as inactive or inconclusive.

SMILES	Vif-A3G inh	LDHA inh	PINK1 modulator	pAkt inh	GRP78 ERSR act	Vif-A3F inh
CCCCC(=O)Nc1ccc(NC(=O)c2cc(OC)c(OC)c(OC)c2)cn1	-	-	-	-	-	-
CCC(CC)NC(=O)COC(=O)CCS(=O)(=O)c1ccc(C)cc1	.	-	.	.	.	.
Cc1ccc(C)c(NC(=O)C2CCCN(S(=O)(=O)Cc3ccccc3Cl)C2)c1 (stereo not drawn)	.	-	.	.	.	.
O=C(NC1CCCCC1)C1CCN(S(=O)(=O)c2cccc3nsnc23)CC1	-	-	10µM	-	-	-
C[n+]1ccc(/C=C/c2c[nH]c3ccc(F)cc23)cc1	8.9µM	-	16µM	-	-	10µM
Cc1cc(C(=O)N2CCN(S(C)(=O)=O)CC2)sc1-c1ccccc1	-	-	-	-82.2%	-	-
CCOC(=O)C1=C(COc2ccc(C)cc2)NC(=O)NC1c1cc(C)ccc1C (stereo not drawn)	-	-	-	-	-	-
CC(C)OC(=O)CSc1nc2cc3c(cc2cc1C#N)OCO3	-	-	-	-97%	-	-
COc1cccc(CNCc2cc(OC)cc(OC)c2)c1	-	-	-	-	-	-
COC(=O)C1=C(C)N(Cc2ccco2)C(=O)/C1=C\c1ccc([N+](=O)[O-])cc1	?	-	-	-	?	3.2µM
COc1ccccc1N1CCN(C(C)C(=O)N2CC(C)OC(C)C2)CC1 (stereo not drawn)	-	-39.4	-	-	-	-
CCc1ccccc1NC(=O)C1C(c2ccccc2)C1(Cl)Cl (stereo not drawn)	-	-	-	-107%	-	.
CN(C(=O)/C(C#N)=C\c1ccc(OC(F)F)cc1)C1CCCCC1	.	-	.	.	.	.
O=C(c1ccco1)N1CCCC(N2CCN(c3ccccc3F)CC2)C1 (stereo not drawn)	-	-	-	-	-	-
COc1cc(NC(=O)Nc2ccc3nc(N4CCOCC4)cc(C)c3c2)cc(OC)c1	.	-	.	.	.	.
Cc1c(-c2ccccc2)c(=O)oc2ccc(OS(=O)(=O)c3ccc(Cl)cc3)cc12	.	-	.	.	.	.
Nc1c(C(=O)Nc2ccccc2Br)sc2nc(-c3cccs3)ccc12	-	-	-	.	?	?
CC(OC(=O)c1cc2sccc2n1C)C(=O)NCC1CCCO1 (stereo not drawn)	-	-	10µM	-	-	-
Cc1ccc(-c2nc(CN(C)CC(=O)N(C)C)co2)c(C)c1	.	-	.	.	.	.
Cc1occc1-c1nnc(SCC(=O)Nc2nc(-c3ccccc3)cs2)o1	-	-	10µM	-	-	-
COC(=O)C(C(=O)OC)=C(/C=C/N(C)C)N(C)C	-	-	-	-104%	-	-
CCOP(=O)(c1ccccc1)c1nc(-c2ccc(F)cc2)oc1N1CCCCC1 (stereo not drawn)	-	-	-	-130%	-	-
CN1CC=C2C(C#N)=C(N)C(C#N)(C#N)C(c3ccsc3)C2C1 (stereo not drawn)	-	-	10µM	-	-	-
Nc1c(C(=O)Nc2nc3ccccc3s2)sc2nc(-c3cccs3)ccc12	11.2µM	-	-	-	-	7.94µM
CC(NC(=O)c1ccc(S(=O)(=O)N(C)C)cc1)c1cc2ccccc2o1 (stereo not drawn)	.	-	.	.	.	.
SMILES	Vif-A3G inh	LDHA inh	PINK1 modulator	pAkt inh	GRP78 ERSR act	Vif-A3F inh
Nc1c(C(=O)Nc2ccc(F)cc2)sc2nc(-c3cccs3)cc(C(F)(F)F)c12	?	-	?	.	-	?
CN(C)c1ccc(/C=C/c2ccncc2)cc1	?	-	-	-	-	28µM
Clc1ccc(Oc2cc(Cl)c(Cl)cc2Cl)cc1	.	-	.	.	.	.
CN1CC=C2C(C#N)=C(N)C(C#N)(C#N)[C@H](c3cccs3)[C@H]2C1	-	-	?	-	-	?
COc1ccc2nc(N3C(=O)CNC3=S)sc2c1	-	-	-	-	-	-
CC(/C=C1\SC(=S)N(CCC(=O)Nc2nc(C)cs2)C1=O)=C\c1ccccc1	-	-	40µM	-	-	-
Cc1nc(N2CCC(C)CC2)c2c(C)c(C(=O)Nc3ccc(C(F)(F)F)cc3)sc2n1	-	-	39.8µM	-	-	-
CC(NC(=S)Nc1ccc(S(=O)(=O)N2CCOCC2)cc1)C1CC2CCC1C2 (stereo not drawn)	-	-	39.8µM	-	-	-
CC(C)NC(=O)c1sc2nc(-c3cccs3)cc(-c3cccs3)c2c1N	-	-	-	-93.6%	-	?
COc1ccccc1Cc1c(-c2ccc(OC)c(OC)c2)nc2ccc(Br)cn12	-	-	14µM	-	-	.
Cc1c(Cl)cccc1NC(=O)N1CCN(C2=Nc3ccccc3Oc3ccccc32)CC1	.	-	.	.	.	.
